FLuc modulator: firefly luciferase modulation, counter-screen for miR-21 project. Potency, µM (top dose mostly 57.5 µM), most hits filed as inhibitors. hit rate 6.9% among 360,000. AID 588342. purified FLuc, Km substrates, luminescence inhibition. P08659; also: nearly all actives have a fitted effect of over 55% in size
Target sequence (P08659 whole entry, looked up): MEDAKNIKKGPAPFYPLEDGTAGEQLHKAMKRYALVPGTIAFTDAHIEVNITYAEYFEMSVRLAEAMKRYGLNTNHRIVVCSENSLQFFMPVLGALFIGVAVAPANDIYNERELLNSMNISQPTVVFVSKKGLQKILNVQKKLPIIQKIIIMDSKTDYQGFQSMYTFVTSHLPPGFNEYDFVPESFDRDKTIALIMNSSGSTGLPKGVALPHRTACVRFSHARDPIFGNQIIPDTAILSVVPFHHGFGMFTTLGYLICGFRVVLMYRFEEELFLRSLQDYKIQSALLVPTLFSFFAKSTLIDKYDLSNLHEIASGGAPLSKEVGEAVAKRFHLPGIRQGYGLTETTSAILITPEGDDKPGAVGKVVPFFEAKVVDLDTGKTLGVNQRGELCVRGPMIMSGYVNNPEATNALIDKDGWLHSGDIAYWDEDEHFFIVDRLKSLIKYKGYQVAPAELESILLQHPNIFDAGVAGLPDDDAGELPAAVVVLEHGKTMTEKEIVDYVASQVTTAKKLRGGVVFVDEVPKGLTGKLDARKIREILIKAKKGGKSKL
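Purified P. pyralis luciferase, 10 nM final, with Km-level 10 uM D-luciferin and 10 uM ATP in 50 mM Tris acetate pH 7.5, 10 mM Mg acetate, 0.01% Tween-20, 0.05% BSA; 6-point qHTS titration about 60 µM downward; luminescence read.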
ELG1 genotoxic: inducers of genotoxicity in HEK293T ELG1-luciferase cells; Potency, µM (doses to about 46 µM), actives largely listed as activators; AID 504466; HEK293T ELG1-luciferase reporter, luminescence, 16 h; hit rate 1.3% among 330,000; also: nearly all actives have a fitted effect of over 60% in size
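Genotoxic stress is detected as increased luminescence from luciferase-tagged ELG1 in HEK293T cells, measured with ONE-Glo after a 16 hr treatment at 37 °C.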
Rab9 prom act: activators of Rab9 promoter; Huh7 Rab9 promoter-luciferase reporter, luminescence, 24 h; Potency, µM (titrated, usually from 9.22 µM), usual class: activators; hit rate 2.8% among 320,000; also: nearly all actives have a fitted effect of over 60% in size
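Measured in stably transfected Huh7 cells bearing a Rab9 promoter–luciferase construct: 24 h compound treatment at 37 °C, followed by luminescence detection.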
Luc counter: Kinase-Glo luciferase inhibition (counter-screen) | hit rate 0.28% among 200,000 | Q27757 | Potency, µM (titrated, usually from 38.3 µM), usual class: inhibitors | Kinase-Glo luciferase, ATP luminescence, 8 min | AID 1379; also: nearly all actives have a fitted effect of over 60% in size
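Luminescence was the read-out, taken after 8-minute incubation at ambient temperature. Luciferase turned over luciferin with 10 uM ATP in imidazole pH 7.2 buffer containing KCl, MgCl2, Tween 20 and BSA.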
NPC1 promoter act: NPC1 promoter activation; Huh7 NPC1 promoter luciferase reporter, 24 h; AID 485313; hit rate 2.4% among 320,000; Potency, µM (doses to about 9.22 µM), usual class: activators; also: nearly all actives have a fitted effect of over 60% in size
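Luminescence from an NPC1 promoter-driven luciferase reporter in stably transfected Huh7 cells was measured after 24 h compound treatment at 37 °C, followed by 10 min ambient incubation with luciferase detection reagent.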
SMN2 splice enh: SMN2 splice variant enhancement; HEK293 SMN2-luciferase splicing reporter, luminescence, 30-36 h; Potency, µM (top dose mostly 46.1 µM), most hits filed as activators; hit rate 2.8% among 210,000; AID 1458; also: nearly all actives have a fitted effect of over 55% in size
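HEK293 cells carry an SMN2 minigene-luciferase reporter in which exon 7 inclusion puts luciferase in frame. Cells were seeded at 2000 cells/well, attached for 10-12 hours, then exposed to compounds for 30-36 hours at 37C before ONE-Glo luminescence.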
Numbers stand for hits; . = inactive; ? = inconclusive; / = no result shown; [ ] = dose if it differs, or a comment. Shown are actives, neighbours in structure and some others; about 7.5% of the full set was active somewhere. Calls follow the shape of the dose curve; as a rule, active = well fitted curve in the direction sought with a large enough effect; inconclusive = small, poorly fitted or top-dose-only effect, or another doubt; inactive = no such curve, though single readings can be large; an effect the other way counts as inactive or inconclusive.

SMILES | FLuc modulator | ELG1 genotoxic | Rab9 prom act | Luc counter | NPC1 promoter act | SMN2 splice enh
COc1ccccc1CNC(=O)C/C(C)=N/NC(=O)COc1ccc(C)cc1Br | . | . | . | . | . | .
Oc1c(C=Nc2ccccc2)sc(=S)n1Cc1ccccc1 | ? | . | . | . | . | .
COc1cccc(/C=N/Nc2ncnc(N)c2[N+](=O)[O-])c1OC | 4.78µM | ? | 0.562µM | . | 1.78µM | 3.16µM
COc1cccc(CNC(=O)c2cc(C)nc3c2c(C)nn3-c2ccc(C)cc2)c1 | . | / | / | / | / | /
CC(=O)c1cccc(NC(=O)c2ccc3c(=O)n4c(nc3c2)CCCCC4)c1 | 15µM | . | . | . | . | .
Cc1ccc(S(=O)(=O)Nc2cccc(-c3ccc(N4CCCCCC4)nn3)c2)c(C)c1 | 11µM | ? | ? | / | ? | /
Cc1cc(-n2c(C)cc(C(=O)CSc3nnnn3-c3ccccc3)c2C)no1 | . | . | . | . | . | .
COc1ccc(/C=N/NC(=O)c2cccc([N+](=O)[O-])c2)cc1O | 21µM | . | . | . | . | .
Cc1csc2nc(-c3cccc(NS(C)(=O)=O)c3)cn12 | 27µM | / | / | / | / | /
O=C(N/N=C/c1c[nH]c2ccccc12)c1ccc([N+](=O)[O-])cc1Cl | ? | . | . | / | . | /
CCC(=O)N1CCc2cc(S(=O)(=O)NCCC(=O)Nc3cccc(SC)c3)ccc21 | . | / | / | / | / | .
COC(=O)N[C@@H](c1cccc(F)c1)C(C(C)=O)C(=O)OC (stereo not given in full) | / | / | / | . | / | .
O=C(N/N=C/C(Cl)=C/c1ccccc1)c1cnccn1 | 12µM | . | . | . | . | .
O=C(O)c1cc(-c2ccc(/C=N/Nc3ccc(Cl)cc3)o2)ccc1Cl | 10.7µM | . | . | . | . | .
Cc1ccc2[nH]c(-c3ccccc3)cc(=O)c2c1 | 1.69µM | ? | ? | . | ? | 11.2µM
Cc1ccn2c(=O)cc(COc3ccc(NC(=O)COc4ccccc4)cc3)nc2c1 | . | / | / | / | / | /
c1cncc(CN=C2Nc3ccccc3CS2)c1 | . | . | . | . | . | .
CCC(=O)Nc1cccc(NC(=O)c2cc3ccccc3o2)c1 | 2.4µM | ? | 0.71µM | . | 2µM | ?
Cc1ccc(C(=O)c2coc3ccc(OCC(=O)O)cc23)cc1 | 21µM | . | . | . | . | ?
Nc1nc2c(ncn2C2OC(COC(=O)c3ccccc3)C(OC(=O)c3ccccc3)C2OC(=O)c2ccccc2)c(=O)[nH]1 (stereo not given) | / | / | / | . | / | .
O=C(CSc1ncn[nH]1)N/N=C/c1ccc(Br)cc1 | 15.1µM | . | . | / | . | /
Cc1cc(C)nc(N/N=C/c2ccco2)n1 | ? | . | . | . | . | ?
COC(=O)CSc1nc2sc3c(c2c(=O)n1-c1ccc(C)cc1)CC(C(C)C)OC3 (stereo not given) | . | / | / | / | / | .
COc1cc(C=O)ccc1OCC(=O)N1CCOCC1 | .[2.3 µM] | . | . | . | . | .
CCn1c(=O)cc(OCC(=O)NCCCN2CC(C)CC(C)C2)c2ccccc21 (stereo not given) | . | 16µM | . | . | . | ?
SMILES | FLuc modulator | ELG1 genotoxic | Rab9 prom act | Luc counter | NPC1 promoter act | SMN2 splice enh
CC(C)(C)c1ccc(C(=O)NCCCNC(=O)c2ccco2)cc1 | 15µM | . | . | / | . | /
COc1ccc(-c2cc(C(=O)Nc3cc(C)ccc3O)no2)cc1 | . | 21µM | . | / | ? | /
COC(=O)c1ccc(COc2ccccc2/C=N/Nc2cccc(C(=O)O)c2)cc1 | ? | ? | ? | . | ? | /
COc1ccc(OC)c(-c2noc(N3CCN(c4ccc(C(C)=O)cc4)CC3)n2)c1 | . | / | / | / | / | /
CCn1cc(C=C2C(=O)c3ccccc3C2=O)c2ccccc21 | 6.01µM | ? | . | . | . | .
CC(=O)C1=C(NC(=O)c2ccc(F)cc2)CC2C1C2(C)C (stereo not given) | 21µM | . | . | . | . | .
O=C(C=C=Nc1ccccc1)C(=O)N=C=Cc1ccccc1 | 4.8µM | ? | . | / | . | /
COc1ccc(-c2csc(CCN3N=C(C)CC3=O)n2)cc1 | ? | . | . | . | . | .
CC(=O)N/N=C(/C)c1ccc(NC(=O)c2csc(C)c2C)cc1 | 11µM | 12µM | 1.4µM | / | 2.8µM | /
Cc1nn(-c2ccc(F)cc2)c(Cl)c1/C=N/NC(=O)c1ccc(O)cc1 | 19µM | . | . | . | . | .
CCn1ccc(C(=O)Nc2ccc(Cl)cn2)n1 | 19µM | ? | 4µM | . | 3.2µM | ?
Cc1cccc(-c2ccc3ncnc(N(C)Cc4ccco4)c3c2)c1 | ? | / | . | / | . | /
Cc1ccc(SCc2cn3c(C)csc3n2)cc1 | 2.13µM | 1.64µM | 0.631µM | . | 0.631µM | 8.91µM
O=C(Oc1ccc2c(c1)OCO2)c1cccs1 | 11µM | . | . | . | . | ?
O=C(c1cc(COc2ccc(F)cc2F)on1)N1C[C@H]2CC[C@H]1C2 | ? | . | ? | / | . | /
Cc1ccn2cc(C(=O)Nc3cccc(C(=O)NC4CC4)c3)nc2c1 | 1.3µM | . | ? | / | ? | /
O=C(Nc1nnc(-c2cccs2)s1)c1cccc(F)c1 | ? | ? | 0.89µM | . | 1.8µM | 8.9µM
O=C1N=C(N2CCN(Cc3ccccc3)CC2)S/C1=C/c1cccs1 | 9.53µM | . | . | / | . | /
O=C(CS(=O)(=O)c1ccccc1)c1ccc2c(c1)OCCO2 | 6µM | ? | 2.8µM | 10µM | 2.8µM | .
COc1cccc(-c2nn(-c3ccccc3)cc2C(=O)O)c1 | ? | . | . | . | . | .
O=C(c1cc(C(F)(F)F)cc(C(F)(F)F)c1)N1CCC2(CC1)CCN(c1ccccn1)CC2 | / | / | / | . | / | .
COc1cccc(CNC(=O)Cn2c(=O)ccc3cc(S(=O)(=O)N4CCC(C)CC4)ccc32)c1 | . | / | / | / | / | /
COc1ccccc1NC(=O)c1cnc(SCC(=O)N2CCCc3ccccc32)n(C)c1=O | 1.7µM | / | / | / | / | /
CC(=O)Nc1ccc(NC(=O)c2cc(-c3cc(C)cc(C)c3O)n[nH]2)cc1 | 3.4µM | . | . | / | . | /
O=S(=O)(Nc1cccc(-c2cn3c(n2)SCC3)c1)c1ccc(F)cc1F | . | . | . | / | . | /
SMILES | FLuc modulator | ELG1 genotoxic | Rab9 prom act | Luc counter | NPC1 promoter act | SMN2 splice enh
CC1CCc2sc(C(=O)NCc3ccc(F)cc3)cc2C1 (stereo not given) | ? | . | . | . | . | .
COc1cc(/C=C2\C(=N)N3N=C(S(C)(=O)=O)SC3=NC2=O)ccc1OC(=O)c1ccco1 | 19µM | . | . | / | . | /
O=C(Nc1nccs1)C(Br)C(Br)c1ccccc1 (stereo not given) | 4.8µM | ? | 0.5µM | / | 1.1µM | /
CC(=O)c1ccc(NC(=O)Cn2cc(S(=O)(=O)Cc3ccccc3Cl)c3ccccc32)cc1 | . | / | / | / | / | /
COc1cccc2cc(C(=O)NCCc3ccccc3)c(=O)oc12 | 10.7µM | ? | . | / | . | /
CCOC(=O)c1ccc(NC(=O)Nc2ccccn2)cc1 | 2.7µM | ? | 1.3µM | . | 2.5µM | /
Cc1ccccc1Nc1c(-c2ccc(N3CCOCC3)cc2)nc2ccc(Cl)cn12 | 2.39µM | / | / | / | / | .
COc1ccc2cc3cc(C(=O)N4CCCCCC4)oc3nc2c1 | 1.9µM | 2.6µM | 0.5µM | / | 0.89µM | /
COc1ccc(C(CNC(=O)c2oc3ccc(OC)cc3c2C)N2CCCC2)cc1 (stereo not given) | . | . | . | / | . | /
O=C(c1cc(-c2cccc(Cl)c2)on1)N1CCCCC1 | 21µM | / | / | / | / | .

Compound activity: PubChem, National Center for Advancing Translational Sciences (NCATS)
